# Measurements: PubChem BioAssay AID602329 (Broad Institute, 2012)
# Out of some 360,000 compounds screened, about 510 (0.14%) were called active. The sample holds actives, similar compounds and a random draw of the others, so the mix is not that of the screen. Values without a mark were called inactive.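 Rule for the calls: active = mean normalized replicate activity at least 40 and at least half of replicates scoring 40 or more; inconclusive = only one of the two criteria met; inactive = mean below 40 and under half of replicates reaching 40.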
# Target: DNA repair and recombination protein RAD54-like (Homo sapiens) (UniProt Q92698)
# Experiment: inhibitors of human RAD54 branch migration, primary screen, biochemical, fluorescence, single point (AID 602329);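 note: 0% = median of neutral control wells and 100% = median of positive control wells; inhibitors cause a drop in the FAM fluorescence signal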
# Details: RAD54 Holliday junction branch migration, FAM/BHQ fluorescence; at 10.4 µM; active compounds read high
# Sequence of DNA repair and recombination protein RAD54-like (Homo sapiens) (Q92698 whole entry, looked up): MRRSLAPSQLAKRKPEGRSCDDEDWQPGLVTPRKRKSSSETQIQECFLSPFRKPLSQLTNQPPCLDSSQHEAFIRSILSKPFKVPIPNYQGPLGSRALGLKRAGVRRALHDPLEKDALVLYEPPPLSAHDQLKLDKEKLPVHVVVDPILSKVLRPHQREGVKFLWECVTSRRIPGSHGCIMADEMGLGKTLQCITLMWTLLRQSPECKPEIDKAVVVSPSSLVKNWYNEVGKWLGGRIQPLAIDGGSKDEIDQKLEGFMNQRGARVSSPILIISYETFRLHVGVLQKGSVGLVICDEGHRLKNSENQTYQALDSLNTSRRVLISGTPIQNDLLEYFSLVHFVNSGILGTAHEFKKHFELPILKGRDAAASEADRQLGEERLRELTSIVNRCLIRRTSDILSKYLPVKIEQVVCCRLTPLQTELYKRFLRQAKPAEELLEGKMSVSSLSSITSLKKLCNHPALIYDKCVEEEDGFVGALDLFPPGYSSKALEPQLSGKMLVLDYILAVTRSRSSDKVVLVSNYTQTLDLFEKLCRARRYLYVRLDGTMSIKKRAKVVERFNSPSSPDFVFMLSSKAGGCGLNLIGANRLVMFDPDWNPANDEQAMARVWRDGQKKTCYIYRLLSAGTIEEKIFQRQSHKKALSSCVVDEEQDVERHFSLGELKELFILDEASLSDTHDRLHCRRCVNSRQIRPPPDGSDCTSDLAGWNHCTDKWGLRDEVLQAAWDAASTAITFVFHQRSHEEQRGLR
row,SMILES,inhibition
1,N#C[C@@H]1[C@H](c2ccc(C#CC3CCCCC3)cc2)[C@@H](CO)N1S(=O)(=O)c1ccccc1,1.51%
2,Cc1ccccc1-c1ccc2c(c1)O[C@@H](CN(C)Cc1ccc(C(=O)O)cc1)[C@H](C)CN([C@H](C)CO)S2(=O)=O,0.48%
3,COc1cccc(-c2ccc3n(c2=O)C[C@@H]2[C@@H](CO)[C@H](C(=O)N4CCCCC4)N[C@H]32)c1,-5.16%
4,COc1cccc2sc3cc(NCC[C@@H]4CCCN4C)ccc3c(=O)c12,94% (active)
5,C=CC(=O)Nc1ccc(Nc2ccnc(Nc3ccc(N4CCN(C)CC4)cc3)n2)cc1,81.2% (active)
6,Cc1ccc(S(=O)(=O)N(C)C[C@@H]2Oc3ccc(NC(=O)Nc4ccc5c(c4)OCO5)cc3C(=O)N([C@@H](C)CO)C[C@@H]2C)cc1,2.81%
7,CO[C@@H]1CN(C)C(=O)c2ccc(NC(=O)C3CCCC3)cc2OC[C@H](C)NC[C@@H]1C,4.25%
8,CCN1CCN(CCNC(=O)c2ccc3c(c2)NC(=O)/C(=C\c2ccc(OC)c(OC)c2)S3)CC1,72.7% (active)
9,COc1ccc(NC(=O)N[C@@H]2CC[C@H](CC(=O)NC3CCC3)O[C@H]2CO)cc1,4.37%
10,CCC(=O)N(C)C[C@@H]1Oc2ncc(/C=C/c3ccccc3)cc2C(=O)N([C@@H](C)CO)C[C@H]1C,0.476%
11,CCCN(C)C[C@H]1Oc2cc(-c3ccc(C)cc3)ccc2S(=O)(=O)N([C@H](C)CO)C[C@H]1C,-15%
12,COCC#Cc1cnc2c(c1)C(=O)N([C@H](C)CO)C[C@H](C)[C@H](CN(C)C(=O)Nc1cc(F)ccc1F)O2,0.435%
13,CNC[C@H]1OCCCC[C@@H](C)Oc2ccc(NC(=O)c3ccccc3)cc2C(=O)N([C@@H](C)CO)C[C@H]1C,6.8%
14,Clc1ccc2nc(-c3ccccc3)nc(C(Cl)Cl)c2c1,-6.9%
15,O=C(COC(=O)CCCN1C(=O)c2cccc3cccc(c23)C1=O)NC1CCS(=O)(=O)C1 (stereo unspecified),-5.27%
16,COCCCn1c(C(=O)NC2CCCCC2)cc2c(=O)n3cccc(C)c3nc21,-1.16%
17,CCCNC(=O)N(C)C[C@H]1Oc2ncc(-c3ccc(C(=O)N(C)C)cc3)cc2C(=O)N([C@@H](C)CO)C[C@@H]1C,-0.543%
18,Cc1nc2ccccc2c2oc(C(=O)NCCCN3CCC(C)CC3)cc12,55.2% (active)
19,CC(C)NC(=O)N(C)C[C@H]1Oc2ncc(-c3ccccc3F)cc2C(=O)N([C@@H](C)CO)C[C@@H]1C,-5.71%
20,COc1ccc(-c2ccc3c(c2)[C@H]2[C@H](CCN2C(=O)c2ccc4c(c2)OCO4)[C@@H](CO)N3)cc1,-2.22%
21,Cc1ccc2[nH]c(=O)c(CC(=O)O)c(-c3ccccc3)c2c1,-1.43%
22,COc1ccc(NC(=O)N(C)C[C@H]2OCCCC[C@@H](C)Oc3ccc(NC(=O)c4ccncc4)cc3C(=O)N([C@@H](C)CO)C[C@H]2C)cc1,2.64%

row,SMILES,inhibition
1,Cc1cccc(N(C)C(=O)c2cc3c(=O)[nH]c4ccc(C)cc4c3s2)c1,-5.82%
2,CC(C)CC#Cc1cnc2c(c1)C(=O)N([C@@H](C)CO)C[C@@H](C)[C@@H](CN(C)S(=O)(=O)c1cccs1)O2,12.1%
3,CN1c2ccc(C3=CCCCC3)cc2[C@@H]2[C@@H](CCN2C(=O)Nc2cc(F)ccc2F)[C@@H]1CO,7.43%
4,Cc1cc(C)c2nc3nc(C)cc(C)c3c(N)c2c1,96% (active)
5,CC(=O)N1[C@H](CO)[C@@H](c2ccccc2)[C@@H]1CN(CC(C)C)C(=O)c1ccccn1,-0.684%
6,CN1c2ccc(-c3cccc(C#N)c3)cc2[C@@H]2[C@@H](CCN2C(=O)NC2CCCCC2)[C@@H]1CO,-3.76%
7,CN1CCN(CCCNC(=O)c2cc3c(=O)oc4ccccc4c3s2)CC1,55.7% (active)
8,CCC(=O)Nc1ccc2c(c1)C(=O)N(C)C[C@H](OC)[C@@H](C)CN(Cc1cccnc1)[C@H](C)CO2,-1.44%
9,NC(N)=Nc1nc(-c2ccccc2)c2cc(Cl)ccc2n1,58.9% (active)
10,CC(C)NC(=O)Nc1ccc2c(c1)C(=O)N([C@@H](C)CO)C[C@@H](C)[C@H](CN(C)C(=O)NC1CCCCC1)O2,-6.48%
11,C/C=C/c1ccc2c(c1)O[C@H](CN(C)C(=O)CN(C)C)[C@H](C)CN([C@@H](C)CO)S2(=O)=O,-12.5%
12,CCCC#Cc1cnc2c(c1)C(=O)N([C@H](C)CO)C[C@@H](C)[C@@H](CN(C)C(=O)Nc1ccccc1F)O2,-0.939%
13,C[C@H]1CN([C@@H](C)CO)C(=O)Cc2cc(NS(C)(=O)=O)ccc2O[C@@H]1CN(C)S(=O)(=O)c1ccc(Cl)cc1,4.72%
14,CCC(=O)N1C[C@@H](C)[C@H](OC)CN(C)C(=O)c2ccc(NC(=O)c3cc(C)on3)cc2OC[C@H]1C,-6.97%
15,CC(C)C(=O)Nc1ccc2c(c1)C(=O)N(C)[C@H]1CC[C@H](CC(=O)NCc3ccc(F)cc3)O[C@H]1CO2,7.1%
16,CCC(=O)N1C[C@@H](C)[C@@H](OC)CN(C)C(=O)c2ccc(NC(=O)c3ccccc3)cc2OC[C@H]1C,-5.42%
17,COc1ccccc1C(=O)N1C[C@H]2[C@@H](c3ccccc31)[C@H](CO)N2C(=O)C1CC1,-5.07%
18,C[C@H]1CN([C@@H](C)CO)C(=O)c2cc(NC(=O)C3CC3)ccc2O[C@@H]1CN(C)S(=O)(=O)c1cn(C)cn1,-0.446%
19,CC(=O)Nc1cc(-c2ccc(N3CCN(C)CC3)cc2)cn2c(-c3ccc(F)cc3)cnc12,36.5%
20,C[C@@H]1CN([C@@H](C)CO)C(=O)c2cc(C#Cc3ccncc3)cnc2O[C@@H]1CN(C)C(=O)CN(C)C,0.163%
21,CO[C@H]1CN(C)C(=O)c2ccc(NC(=O)c3cc(C)on3)cc2OC[C@H](C)N(C)C[C@H]1C,-1.45%
22,CCNC(=O)C[C@@H]1CC[C@@H]2[C@H](COC[C@H](O)CN2S(=O)(=O)c2ccc(Oc3ccccc3)cc2)O1,-6.18%

row,SMILES,inhibition
1,CCOCCCNC(=O)c1cc2c(=O)n3ccccc3nc2s1,10.2%
2,C[C@@H]1CCCCO[C@@H](CN(C)C(=O)NC2CCCCC2)[C@H](C)CN([C@H](C)CO)C(=O)c2cc(NC(=O)c3ccccc3)ccc2O1,-0.448%
3,CCN(C[C@@H]1[C@@H](c2ccccc2)[C@H](CO)N1C(C)=O)C(=O)NC(C)C,-5%
4,C[C@@H](O)C#Cc1ccc([C@H]2[C@H](CO)N3CCCCN(C(=O)c4ccc5c(c4)OCO5)C[C@@H]23)cc1,1.48%
5,C[C@H](CO)N1C[C@H](C)[C@H](CN(C)C(=O)Nc2ccccc2)Oc2c(NC(=O)Nc3ccc(C(F)(F)F)cc3)cccc2C1=O,0.373%
6,CCC(=O)N(C)C[C@@H]1Oc2cc(C#CCOC)ccc2S(=O)(=O)N([C@@H](C)CO)C[C@@H]1C,-1.77%
7,O=C(C[C@H]1CC[C@@H](NC(=O)c2ccccc2)[C@@H](CO)O1)NCc1ccncn1,-7.18%
8,C[C@H]1CN([C@@H](C)CO)C(=O)c2cc(C#CCN(C)C)cnc2O[C@H]1CN(C)C(=O)Cc1ccccc1,3.35%
9,OC[C@@H]1[C@H](c2ccc(C3=CCCC3)cc2)[C@H]2CN(Cc3ccncc3)CCCCN12,1.55%
10,CN1c2ccc(Br)cc2[C@@H]2[C@@H](CCN2S(=O)(=O)c2ccc(F)cc2)[C@@H]1CO,-1.32%
11,CO[C@@H]1CN(C)C(=O)c2cc(NS(=O)(=O)c3ccc(Cl)cc3)ccc2OC[C@H](C)NC[C@@H]1C,-8.54%
12,O=C1c2ccccc2C(=O)c2c1cccc2N1CCN(CCO)CC1,84.2% (active)
13,COc1ccc(NC(=O)Nc2ccc3c(c2)C(=O)N([C@H](C)CO)C[C@@H](C)[C@H](CN(C)Cc2ccccc2)O3)cc1,22.5%
14,O=C(Cc1ccncc1)NCC[C@H]1CC[C@H](NC(=O)Nc2cccc(F)c2)[C@H](CO)O1,-5.21%
15,CCN(CC)CCNc1ccc(Cl)cc1[N+](=O)[O-],7.16%
16,N#Cc1ccccc1S(=O)(=O)N1CCN(Cc2c(O)ccc3ccccc23)CC1,1.29%
17,COc1cccc(NC(=O)N2C[C@@H](O)COC[C@@H]3O[C@@H](CC(=O)NC4CCC4)CC[C@H]32)c1,-4.41%
18,CO[C@H]1CC[C@@H]2CCOc3c(C#N)cccc3C(=O)N(C)CCCC(=O)N(C)C[C@@H]1O2,-6.75%
19,COc1cccc(NC(=O)Nc2ccc3c(c2)C(=O)N(C)C[C@@H](OC)[C@H](C)CN(CC2CC2)[C@H](C)CO3)c1,8.71%
20,Cc1ccc(-n2c(=O)c(C#N)cc3c(=O)n4ccccc4nc32)cc1C,-1.05%
21,CCN(CC)CCn1c2ccc(Cl)cc2c2nc(C)sc21,63.6% (active)
22,CCC(=O)N(C)C[C@H]1Oc2ncc(-c3ccc(C)cc3)cc2C(=O)N([C@@H](C)CO)C[C@@H]1C,12%
